PubChem BioAssay (EPA / NIEHS)
Records with an inconclusive call do not appear. Calls of active or inactive are those of the source. How the source made its calls: active means hit-call score of the fitted dose curve at least 0.9, where 1 is the maximum; inconclusive means response in the unintended direction; inactive means score below 0.9.

Legend:
[1] = TOX21_p53_BLA_p2_viability: Viability Assessment in the Tox21 HCT-116 p53 Agonism Beta-lactamase Assay, Phase 2 (AID 2283591);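 further: compound exposure lasted 16 h at 37 °C; actives lower the ATP signal meaning cytotoxicity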
Method in brief: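 Cytotoxicity readout: CellTiter-Glo ATP luminescence, 30 min at room temperature, after the beta-lactamase read. Cells were HCT116 exposed 16 h at 37C to compounds pin-transferred at 217-fold dilution from DMSO stocks.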

[2] = molecular target: Cellular tumor antigen p53 (Homo sapiens) (UniProt P04637); test: TOX21_p53_BLA_p3_ratio: Tox21 HCT-116 p53 Agonism Beta-lactamase Assay, Ratio, Phase 3 (AID 2283596)
Chain of Cellular tumor antigen p53 (Homo sapiens) (P04637 whole entry, looked up): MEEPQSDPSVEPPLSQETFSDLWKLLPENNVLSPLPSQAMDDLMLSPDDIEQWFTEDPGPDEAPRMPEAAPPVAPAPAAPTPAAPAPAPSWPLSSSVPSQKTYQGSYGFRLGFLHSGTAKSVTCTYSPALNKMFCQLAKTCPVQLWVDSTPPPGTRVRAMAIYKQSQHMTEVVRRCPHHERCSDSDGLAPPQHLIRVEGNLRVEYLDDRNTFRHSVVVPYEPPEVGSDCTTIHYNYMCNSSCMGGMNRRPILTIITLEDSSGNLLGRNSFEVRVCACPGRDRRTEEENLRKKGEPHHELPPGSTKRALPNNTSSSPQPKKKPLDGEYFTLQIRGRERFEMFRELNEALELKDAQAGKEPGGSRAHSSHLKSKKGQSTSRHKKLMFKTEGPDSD
Method in brief: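 HCT116 p53-bla cells (4000/well) given compound in DMSO (217-fold dilution) after 5 h, incubated 16 h at 37C. CCF4-AM substrate 2 h at room temperature; 460/530 nm emission ratio, gain fitted against DMSO.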

[3] = TOX21_p53_BLA_p4_viability: Viability Assessment in the Tox21 HCT-116 p53 Agonism Beta-lactamase Assay, Phase 4 (AID 2283597);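 further: hits lower the luminescence signal meaning cytotoxicity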
Method in brief: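 Luminescent ATP readout (CellTiter-Glo, 30 min, room temperature) in the same wells as the p53 bla ratio. HCT116 cells were treated for 16 h at 37C with DMSO-dissolved compounds.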

[4] = molecular target: Cellular tumor antigen p53 (Homo sapiens) (UniProt P04637); test: TOX21_p53_BLA_p5_ratio: Tox21 HCT-116 p53 Agonism Beta-lactamase Assay, Ratio, Phase 5 (AID 2283599)
Method in brief: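 Beta-lactamase reporter ratio (blue 460 nm over green 530 nm, 405 nm excitation) after 2 h CCF4-AM loading, in HCT-116 cells exposed 16 h at 37 C to compounds pinned at 217-fold dilution. Increases relative to DMSO baseline scored.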

[5] = TOX21_p53_BLA_p5_viability: Viability Assessment in the Tox21 HCT-116 p53 Agonism Beta-lactamase Assay, Phase 5 (AID 2283600)
Method in brief: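 Seeded cells (4000/well) settle 5 h before compound addition. Plates then incubate 16 h at 37C, receive FRET substrate for 2 h, and finally CellTiter-Glo, with luminescence measured after a 30 min room-temperature incubation.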

[6] = molecular target: Cellular tumor antigen p53 (Homo sapiens) (UniProt P04637); test: TOX21_p53_BLA_p4_ratio: Tox21 HCT-116 p53 Agonism Beta-lactamase Assay, Ratio, Phase 4 (AID 2283601)
Method in brief: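 Signal is the blue/green (460nm/530nm) ratio of cleaved versus uncleaved CCF4-AM substrate, read after 2 h substrate loading. Cells were HCT116 carrying the p53-responsive beta-lactamase reporter, dosed 16 h at 37C, 5% CO2; CellTiter-Glo measured in parallel.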

[7] = TOX21_p53_BLA_p3_viability: Viability Assessment in the Tox21 HCT-116 p53 Agonism Beta-lactamase Assay, Phase 3 (AID 2283593);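 further: cells exposed to compound for 16 h before reading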
Method in brief: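 Cellular ATP was quantified by CellTiter-Glo luminescence, read after 30 min at room temperature. Beforehand, HCT116 cells (4000/well) received compound 5 h post-seeding, 217-fold diluted from DMSO, then incubated 16 h at 37C.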

[8] = ACEA_AR_agonist_AUC_viability: ACEA Biosciences xCELLigence Real-Time Cell Analysis on Androgen Receptor Agonism for Viability (AID 2283775)
Method in brief: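 Real-time impedance tracking of 22Rv1 growth, readings every 5 min for 5 h then hourly; area-under-curve viability endpoint at 80 hours, relative to DMSO. Compounds at eight concentrations, 1:4 steps, top 100 uM, n = 2.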

Measured: outcome

CCOCC(=O)O
inactive: [1] | [2] | [3] | [4] | [5]

O=C1CCCN1CCO
inactive: [1] | [2] | [3] | [4] | [5] | [6]

C=C(C)C(=O)OCC(C)C
inactive: [1] | [7] | [2] | [4] | [6]

FC(F)(F)C(=NOCC1OCCO1)c1ccc(Cl)cc1
inactive: [1] | [7] | [2] | [3] | [5] | [6]

NC(=O)c1ccccc1O
inactive: [1] | [7] | [2] | [4] | [5] | [6] | [8]

CC(CC=O)c1ccccc1 (stereo unspecified)
inactive: [1] | [7] | [2] | [3] | [5]

OCCN(CCO)c1ccccc1
inactive: [1] | [7] | [4] | [5]

CC1(C)O[C@@H]2C[C@H]3[C@@H]4C[C@H](F)C5=CC(=O)CC[C@]5(C)[C@H]4[C@@H](O)C[C@]3(C)[C@]2(C(=O)CO)O1
inactive: [1] | [7] | [2] | [4] | [5] | [6]

O=c1[nH]nc(-c2ccc([N+](=O)[O-])o2)o1
inactive: [1] | [7] | [2] | [3] | [4] | [5] | [6]
